Experimental data from PubChem BioAssay AID1159580 (chemical genetic matrix, 2015).
“And” between values parts separate entries of the source, which are not always exact repeats. Equal entries are not always repeated. The campaign covered roughly 5,500 compounds. About 2,000 (36%) were called active. Not shown: some 18% with an inconclusive outcome. Rule as the data show it: active = normalized growth mostly below about 0.91 (no sharp cut-off); inconclusive = no clear call, values can overlap the other calls; inactive = mostly above about 0.92. The list shows a part of the results.

Assay: chemical genetic growth profiling, strain panel (AID 1159580);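 also: tested at 20 µM; growth read once vehicle control cultures reached saturation at 30 °C; 1 = growth at the plate median or of vehicle wells; lower values mean less growth of the strain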
Conditions: S. cerevisiae deletion strains, growth OD

Measured: normalized growth

NC(=O)c1cnccn1
inactive: locus YAL013W, strain DEP1, active compounds read low 1.01 and 1.02 | locus YAL021C, strain ccr4, active compounds read low 0.992 | locus YAL026C, strain drs2, active compounds read low 1.01 | locus YAL030W, strain snc1, active compounds read low 0.996 | locus YAL040C, strain CLN3, active compounds read low 1 | locus YBL061C, strain skt5, active compounds read low 0.988 | locus YBR009C, strain hhf1, active compounds read low 1.01 | locus YBR021W, strain FUR4, active compounds read low 1.02 | locus YBR023C, strain chs3, active compounds read low 1.01 | locus YBR171W, strain sec66, active compounds read low 0.968 | locus YBR229C, strain ROT2, active compounds read low 1 | locus YBR231C, strain swc5, active compounds read low 0.984 | locus YBR279W, strain paf1, active compounds read low 1 | locus YCL011C, strain gbp2, active compounds read low 1 | locus YCL016C, strain dcc1, active compounds read low 1.01 | locus YCL029C, strain bik1, active compounds read low 1 | locus YCL061C, strain MRC1 (second series), active compounds read low 1.01 | locus YCL069W, strain vba3, active compounds read low 1 | locus YCR088W, strain abp1, active compounds read low 0.981 | locus YDL005C, strain med2, active compounds read low 0.974 | locus YDL035C, strain GPR1, active compounds read low 1.01 | locus YDL040C, strain nat1, active compounds read low 0.984 | locus YDL074C, strain BRE1, active compounds read low 1 | locus YDL101C, strain DUN1, active compounds read low 1.01 | locus YDL134C, strain PPH21, active compounds read low 1.01 | locus YDL185W, strain tfp1, active compounds read low 1.02 | locus YDL192W, strain arf1, active compounds read low 1.01 | locus YDR001C, strain nth1, active compounds read low 0.996 | locus YDR069C, strain doa4, active compounds read low 0.982 | locus YDR101C, strain arx1, active compounds read low 1 | locus YDR137W, strain rgp1, active compounds read low 0.98 | locus YDR150W, strain NUM1, active compounds read low 0.993 and 1 | locus YDR159W, strain sac3, active compounds read low 1 | locus YDR162C, strain NBP2, active compounds read low 1.01 | locus YDR195W, strain ref2 0.905 | locus YDR297W, strain sur2, active compounds read low 0.994 | locus YDR318W, strain mcm21, active compounds read low 1.02 | locus YDR334W, strain swr1, active compounds read low 0.98 | locus YDR335W, strain msn5, active compounds read low 0.99 | locus YDR363W, strain ESC2, active compounds read low 0.964 | locus YDR388W, active compounds read low 1.01 | locus YDR392W, strain spt3, active compounds read low 1.05 | locus YDR502C, strain sam2, active compounds read low 1.01 | locus YEL003W, strain gim4, active compounds read low 0.992 | locus YEL037C, strain rad23, active compounds read low 0.995 | locus YEL061C, strain CIN8 (second series), active compounds read low 0.994 | locus YEL061C, strain CIN8, active compounds read low 1 | locus YER002W, strain NOP16, active compounds read low 1.01 | locus YER015W, strain faa2, active compounds read low 0.995 | locus YER016W, strain bim1, active compounds read low 1 | locus YER110C, active compounds read low 0.995 | locus YER111C, strain swi4, active compounds read low 0.993 | locus YER155C, strain BEM2 (second series), active compounds read low 0.955 | locus YER155C, strain BEM2, active compounds read low 1.01 | locus YER167W, strain BCK2, active compounds read low 1.01 | locus YFR010W, strain ubp6, active compounds read low 0.979 | locus YGL078C, strain dbp3, active compounds read low 0.993 | locus YGL086W, strain mad1, active compounds read low 1.02 | locus YGL167C, strain pmr1, active compounds read low 0.987 | locus YGL173C, strain kem1, active compounds read low 0.983 | locus YGL227W, strain vid30, active compounds read low 0.991 | locus YGL240W, strain doc1, active compounds read low 0.959 | locus YGL248W, strain PDE1, active compounds read low 1 | locus YGL253W, strain hxk2, active compounds read low 1.02 | locus YGR135W, strain pre9, active compounds read low 0.996 | locus YGR229C, strain SMI1, active compounds read low 1.03 and 1.02 | locus YGR252W, strain gcn5, active compounds read low 0.988 | locus YHR013C, strain ard1, active compounds read low 0.966 | locus YHR027C, strain rpn1, active compounds read low 0.995 | locus YHR030C, strain SLT2, active compounds read low 1 and 1.07 | locus YHR079C, strain IRE1 (second series), active compounds read low 1.01 | locus YHR079C, strain IRE1, active compounds read low 1.03 | locus YHR094C, strain hxt1, active compounds read low 0.999 | locus YHR129C, strain ARP1, active compounds read low 0.996 | locus YHR142W, strain chs7, active compounds read low 0.992 | locus YHR200W, strain rpn10, active compounds read low 1 | locus YIL066C, strain RNR3, active compounds read low 1.01 | locus YIL073C, strain SPO22, active compounds read low 1.06 | locus YIL125W, strain kgd1, active compounds read low 0.999 | locus YIR030C, strain dcg1, active compounds read low 1 | locus YJL092W, strain hpr5, active compounds read low 0.974 | locus YJL095W, strain BCK1 (second series), active compounds read low 0.995 | locus YJL095W, strain BCK1, active compounds read low 0.997 and 1.06 | locus YJL115W, strain asf1, active compounds read low 0.995 | locus YJL129C, strain trk1, active compounds read low 0.981 | locus YJL134W, strain LCB3, active compounds read low 1.01 | locus YJL154C, strain vps35, active compounds read low 0.991 | locus YJL164C, strain tpk1, active compounds read low 1.01 | locus YJL166W, strain qcr8, active compounds read low 0.969 | locus YJL168C, strain set2, active compounds read low 1.01 | locus YJL187C, strain SWE1 (second series), active compounds read low 1.01 | locus YJR043C, strain POL32, active compounds read low 1 | locus YJR066W, strain TOR1, active compounds read low 1
